# KCNQ2 inh: rat KCNQ2 potassium channel inhibitors, primary screen, cell-based, CHO-K1, FluxOR thallium flux, B-score | 1.1% of 310,000 active | 20 min; active compounds read low | AID 2156, 2009 | B-score at 10 µM | Potassium voltage-gated channel subfamily KQT member 2 (Rattus norvegicus), O88943;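 active = fluorescence ratio B-score at most minus 3 library SDs, with starting brightness B-score within 2 library SDs, cut at about -5.5 in these data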
# Target sequence (O88943 whole entry, looked up): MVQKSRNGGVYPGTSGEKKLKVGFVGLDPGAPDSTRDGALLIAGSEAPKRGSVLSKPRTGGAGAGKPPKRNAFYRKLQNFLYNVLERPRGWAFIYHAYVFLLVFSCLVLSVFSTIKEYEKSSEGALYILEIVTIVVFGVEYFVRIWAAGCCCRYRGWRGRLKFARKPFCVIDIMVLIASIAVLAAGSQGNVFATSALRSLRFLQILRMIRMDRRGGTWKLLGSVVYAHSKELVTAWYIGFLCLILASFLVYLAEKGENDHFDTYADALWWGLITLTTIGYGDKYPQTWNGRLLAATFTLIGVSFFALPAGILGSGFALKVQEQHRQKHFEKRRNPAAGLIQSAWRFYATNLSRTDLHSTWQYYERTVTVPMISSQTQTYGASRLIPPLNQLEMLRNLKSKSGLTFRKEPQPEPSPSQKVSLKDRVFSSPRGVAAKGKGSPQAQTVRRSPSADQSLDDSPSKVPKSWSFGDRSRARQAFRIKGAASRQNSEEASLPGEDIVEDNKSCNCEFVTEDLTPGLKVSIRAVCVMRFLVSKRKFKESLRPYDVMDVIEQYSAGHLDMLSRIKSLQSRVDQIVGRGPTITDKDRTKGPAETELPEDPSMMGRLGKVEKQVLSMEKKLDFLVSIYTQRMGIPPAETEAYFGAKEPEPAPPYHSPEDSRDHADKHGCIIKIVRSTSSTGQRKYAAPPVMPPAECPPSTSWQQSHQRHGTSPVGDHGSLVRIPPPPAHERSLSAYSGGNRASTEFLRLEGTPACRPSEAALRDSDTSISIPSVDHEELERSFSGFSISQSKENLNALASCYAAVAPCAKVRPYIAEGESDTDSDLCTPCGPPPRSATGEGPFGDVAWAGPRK
# KCNQ2 pot: potentiators of rat KCNQ2 potassium channel. B-score at 10 µM. 0.54% of 310,000 active. CHO-K1 KCNQ2, FluxOR thallium flux fluorescence; active compounds read high. AID 2239, 2010;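 active = fluorescence ratio B-score at least 3 SD of library B-scores, with initial fluorescence B-score within 3 of them, cut at about 5.3 in these data; same plate scores as AID 2156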;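 note: B-score of peak minus minimum over baseline fluorescence ratio after K+ and Tl+ stimulus; positive B-score means potentiation of KCNQ2 with more thallium influx and brighter signal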
# Hits are given with their value; . = inactive; / = no result given. Sampled rows, rich in hits. Any-hit rate of the full collection: about 1.6%.
SMILES,KCNQ2 inh,KCNQ2 pot
COc1ccc(N(CCC#N)C(=O)/C(C#N)=C\c2cccs2)cc1,.,.
Cc1nn(CC(=O)N2CCN(c3ccccc3)CC2)c(=O)c2cccn12,.,.
O=C(c1cnn2c(C(F)F)cc(-c3ccccc3)nc12)N1CCc2ccccc2C1,-6.35,.
N#CCSc1nc2scc(-c3cccs3)c2c(=O)n1CCc1ccccc1,-7.02,.
N#CCCN/N=C(/Cc1nc2ccccc2[nH]1)c1ccc(Cl)cc1,-10,.
COc1cccc(-n2nnnc2S(C)(=O)=O)c1,-7.8,.
Cc1ccc(N(CC(=O)Nc2ccccc2-c2ccccc2)S(=O)(=O)c2ccccc2)cc1,-6.2,.
c1ccc2c(c1)Sc1ccccc1-n1cnnc1-2,.,/
Cc1ccc(NC(=O)CN(Cc2ccco2)Cc2ccccc2O)cc1C,-5.8,.
CCn1cc(S(=O)(=O)N2CCCC2)cn1,.,.
CCCCC(CC)CNC(=O)c1ccc2c(c1)OCO2 (stereo not given),-7,.
COc1ccccc1-c1nc(C(=O)NCC2CCCO2)cc2c1[nH]c1ccccc12 (stereo not given),.,/
CCC(C)n1c(=S)[nH]c2ccccc2c1=O (stereo not given),.,6.78
Cc1noc(/C=C/N(C)C)c1S(=O)(=O)N1CCCC(C(=O)Nc2ccc(F)cc2F)C1 (stereo not given),.,.
COc1ccccc1NC(=O)C(CC(C)C)NC(=O)C1CCCCC1 (stereo not given),.,/
COc1ccc(-c2cc3nc(C)cc(N4CC(C)CC(C)C4)n3n2)cc1 (stereo not given),-6,.
Cc1cc(Nc2ccccc2)c2c([N+](=O)[O-])ccc(C)c2n1,-7.3,.
COc1ccc(N2CCN(C(=O)c3ccc(Br)o3)CC2)cc1,.,/
CC1=CC(C)(C)n2c(O)c(N=N)c3c(C)c(C)cc1c32,-6.6,.
O=C1CC(c2ccc(O)c(O)c2)Oc2cc(O)cc(O)c21 (stereo not given),.,.
O=C(c1cnc(N2CCN(c3ccccn3)CC2)c2ccccc12)N1CCN(c2cccc(Cl)c2)CC1,-7.9,.
Cc1ccc(C(=O)/C=C\C(=O)c2ccc(C)cc2)cc1,-5.66,.
COC(=O)c1cccc(NC(=S)Nc2ccccc2Cl)c1,.,.
C[C@@H]1C=C(C(=O)N2CCN(Cc3ccccc3)CC2)O[C@H](OCc2ccc(CO)cc2)C1,.,/
Cc1ccc(S(=O)(=O)N2CCCC2CNC(=O)C(=O)Nc2ccc(F)cc2)cc1 (stereo not given),.,/
SMILES,KCNQ2 inh,KCNQ2 pot
CC(=O)N1CCc2c(sc3c2c(=O)n(Cc2ccccc2)c(=O)n3CC(=O)NCC2CCCO2)C1 (stereo not given),.,/
Cc1noc(C)c1COc1ccc(C(=O)OCc2nnc(-c3ccc(Cl)cc3)o2)cc1,-7.6,.
Cc1cccn2c(=O)nc(SCC(=O)N3CCC(C)CC3)nc12,.,.
CCCCCNc1nc(NCCCO)c(C#N)c2c1CN(C)CC2,.,.
CCCNS(=O)(=O)/C=C/c1ccccc1,.,.
COc1ccc2[nH]c3c(c2c1)CCN1C(=O)N([C@@H](C)C(=O)NCCc2ccc(F)cc2)C(=O)[C@]31C,-7.04,.
COc1cccc(-c2nn(-c3ccc(C)cc3)cc2C(=O)N2CCc3cc(OC)c(OC)cc3C2)c1,-6.2,.
O=C(CSc1nnc(-c2ccco2)n1Cc1ccco1)NCc1cccs1,.,.
O=C(Cc1c(F)cccc1Cl)N1CCN(S(=O)(=O)c2cccc(F)c2)CC1,.,/
O=C(c1cccc([N+](=O)[O-])c1)N1CCCC(C(=O)N2CCc3ccccc3C2)C1 (stereo not given),.,/
CN1CCN(/N=C/c2ccc(-c3ccccc3)cc2)CC1,.,/
Cc1nc(C/C(=N\N)c2ccc(O)cc2O)cs1,.,/
CC(=O)c1nnn(-c2nc(N)nc(N(c3ccccc3)c3ccccc3)n2)c1C,.,.
COc1ccc(-c2cc(C(F)(F)F)n3nc(C)cc3n2)cc1,.,/
CC1CCC(C(C)C)C(OC(=O)COC(=O)c2ccc(N)cc2)C1 (stereo not given),.,/
COC(=O)c1ccccc1NC(=O)c1ccc(COc2ccc(C)c(C)c2)o1,-6.59,.
CC1CCN(c2nnc(-c3ccccc3)c3ccccc23)CC1,-5.8,.
COc1ccc(OC)c(NC(=O)NNC(=O)COc2ccc(-c3ccccc3)cc2)c1,.,/
COc1ccc(NC(=O)c2cccc(N3C(=O)NC4CC3(C)Oc3ccccc34)c2)cc1 (stereo not given),.,/
CC(=O)c1c(C)[nH]c(C(=O)NNC(=O)COc2ccc(Cl)cc2C)c1C,-5.82,.
Cc1c(CC(=O)O)c(=O)oc2c(C)c(OCc3ccc(F)cc3Cl)ccc12,.,/
COC(=O)c1cn(NC(=O)Cc2cccc(OC)c2)c(=O)c2ccccc12,.,7.2
COc1cccc(C(=O)NCCS(=O)(=O)N2CCC(C)CC2)c1,.,.
Cn1nc(-c2ccccn2)nc2c(=O)n(C)c(=O)nc1-2,.,7.4
O=C(CN(Cc1ccccc1)C(=O)c1cc2c(s1)CCC2)NCc1cccs1,.,/
SMILES,KCNQ2 inh,KCNQ2 pot
O=C(NCc1ccccc1)c1nc(S(=O)(=O)Cc2ccccc2)ncc1Cl,.,/
Cc1ccc2nc3c(cc(C(=O)NC4CCS(=O)(=O)C4)n3Cc3ccccc3)c(=O)n2c1 (stereo not given),.,/
COc1ccc(NC(=O)Cc2nnc(SCC(=O)Nc3ccccc3)n2C)cc1,.,/
Cc1ccc(NCc2nnc(SCC(=O)c3ccccc3)n2Cc2ccco2)c(C)c1,-7.8,.
CCOc1ccc(-n2c(SCC(=O)NC)nnc2-c2ccco2)cc1,.,/
COc1ccccc1N1CCN(C(=O)CSc2nc(-c3ccccc3)cc(=O)[nH]2)CC1,.,/
Cc1csc2nc(CNC(=O)c3cccc(C(F)(F)F)c3)cn12,-6.2,.
CCN(/C=N/c1sc2c(c1C#N)CCCCC2)CC,.,/
O=C(CSCc1c(F)cccc1Cl)NCCSCc1ccco1,.,/
CN(C)c1cccc(C(=O)OC(C(=O)Nc2ccc(Cl)cc2C(F)(F)F)c2ccccc2)c1 (stereo not given),-8,.
O=C(CN1CCN(C(=O)C2CCCO2)CC1)Nc1ccc(Cl)c(Cl)c1 (stereo not given),.,/
CC1CCC(NC(=O)CC(NC(N)=O)c2ccccc2Cl)CC1 (stereo not given),.,.
CC(C)c1ccc(/C=C/C(=O)N2CCCCCC2)cc1,.,/
Cc1ccc(-c2noc(CN(C(=O)C(c3ccccc3)c3ccccc3)C(C)C)n2)cc1,.,/
O=C(CCNC(=O)c1ccc(Cl)cc1)Nc1ccncc1,.,/
COc1cc(C)c(C(=O)Oc2cc(C)c(C(=O)O)c(O)c2C)c(O)c1C,.,.
COc1ccc(C=O)cc1COc1ccccc1F,.,/
COC(=O)[C@@]12CCCCN1[C@H](c1ccc(-c3ccc(C(C)=O)cc3)cc1)[C@@H]1C(=O)N(C)C(=O)[C@@H]12,.,.

# Screening results as filed in PubChem.
